“And” between values parts separate entries of the source, which are not always exact repeats. Identical values can stand only once. About 83,000 compounds went through this panel and 20% of them were active in at least one assay; those are over-represented in the sample as a whole.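 Testing used 96-well plates and a 48-hour single-concentration exposure. Example: -40 means 40% of the starting cells died.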 A number with no mark means an inactive call. The source made the active and inactive calls.

One assay has as its system IGROV1 ovarian. Kind of assay: NCI-60 one-dose screen, 48 h (100 = growth as untreated, 0 = no growth, -100 = all killed). As to conditions: 10 µM. The procedure:
Growth inhibition of the IGROV1 human tumor cell line is measured as a screen for anti-cancer activity. Cells are grown in 96 well plates and exposed to the test compound for 48 hours. Compounds are tested at a single concentration, which is 10^-5 M for most compounds. The reported endpoint is percent growth (GI% or GIPRCNT), where numbers from 0 - 100% represent growth inhibition, and numbers from -100% - 0 represent cell death. For example, a value of 40 represents 60% growth inhibition. A value of 0 means no net growth occurred over the course of the experiment. A value of -40 indicates 40% of cells at the beginning of the experiment died by the end of the experiment. A value of -100 means all cells are dead at the end of the experiment.
NCI-60 Human Tumor Cell Lines Screen was performed using the standard one-dose NCI protocol, which is described in more detail at https://dtp.cancer.gov/discovery_development/nci-60/default.htm.
Compounds with GIPRCNT values below 10 were considered active. Activity score was based on GIPRCNT using the following formula: […]
Score is 0 for GIPRCNT values of 100 or above, 50 for GIPRCNT values of 0, and 100 for GIPRCNT values of -100.
`S=C(SSC(=S)N1CCCCC1)N1CCCCC1`: the growth was 99.5%.

Still in this assay, the particulars now being: 10 µM unless noted.
For the compound `COc1ccccc1/C=C(/C)[N+](=O)[O-]`, the growth is 71.5% and 95.9%.

Consider `Oc1cc[c]([Hg][Cl])cc1`, for which the growth is 87.8%.

On to `CCC(=O)OC1CCn2c1nc1c2C(=O)C(C)=C(N2CC2)C1=O` (configuration not stated), for which the growth was -6.18% (active).

With `CO[C@H](/C(C)=C/C=C/C(C)=C/c1coc(C)n1)[C@H](C)[C@H]1C[C@@H](O)[C@@]2(C)O[C@H]2/C=C/[C@@H](C)[C@@H]2C[C@@H](CC(=O)O2)C[C@H]2O[C@@H]2C(=O)O1`, the growth was -35.5% (active).

With `O=C1c2ccccc2C(=O)C(Cl)C1Cl` (configuration not stated), the growth was 78.4%.

For `Cc1c(N)nc([C@H](CC(N)=O)NC[C@H](N)C(N)=O)nc1C(=O)N[C@H](C(=O)N[C@H](C)[C@@H](O)[C@H](C)C(=O)N[C@H](C(=O)NCCc1nc(-c2nc(C(=O)NCCC[S+](C)C)cs2)cs1)[C@@H](C)O)C(OC1OC(CO)C(O)C(O)C1OC1OC(CO)C(O)C(OC(N)=O)C1O)c1cnc[nH]1` (some centres not stated), the growth was 42.3% [2.5 µM].

Regarding `C[C@H]1CCC/C=C/[C@@H]2C[C@H](O)C[C@H]2[C@H](O)/C=C/C(=O)O1`, the growth was -54.8% (active).

With `CC[C@@]1(O)C[C@H](OC2CC(N(C)C)C(OC3CC(O)C(OC4CCC(=O)C(C)O4)C(C)O3)C(C)O2)c2c(cc3c(c2O)C(=O)c2c(O)ccc(O)c2C3=O)[C@H]1C(=O)OC` (some centres not stated), the growth is -49.2% (active).

As to `CC(=O)O[C@H]1C[C@@H]2OC3C=C(C)CCC3(C)[C@@]1(C)[C@@]21CO1` (some centres not stated), the growth is -12.6% (active) and -11.8% (active).

Consider `CC[C@](O)(C(=O)O)c1cc2n(c(=O)c1CO)Cc1cc3ccccc3nc1-2`, for which the growth is -48.1% (active).

Turning to `CCOC(=O)C(NC(=O)C(Cc1ccc(N(CCCl)CCCl)cc1)NC(C)=O)C(C)C` (configuration not stated), the growth was 79.3%.

For the compound `CC[n+]1c(-c2ccccc2)c2cc(N)ccc2c2ccc(N)cc21`, the growth was 9.12% (active).

Turning to `COc1cccc2c1cc([N+](=O)[O-])c1c(C(=O)O)cc3c(c12)OCO3`, the growth was 58.6% and 59.2%.

As for `CCC1(O)CC(OC2CC(N(C)C)C(OC3CC4OC5CC(=O)C(C)OC5OC4C(C)O3)C(C)O2)c2c(cc3c(c2O)C(=O)c2c(O)ccc(O)c2C3=O)C1C(=O)OC` (configuration not stated), the growth was -78.1% (active).

In the case of `CC[C@@]1(O)C[C@H](OC2CC(N(C)C)C(O)C(C)O2)c2c(O)c3c(c(O)c2[C@H]1OC1CC(N(C)C)C(O)C(C)O1)C(=O)c1cccc(O)c1C3=O` (some centres not stated), the growth was -71% (active).

Consider `Cc1cc(N=Nc2ccccc2C)ccc1N`, for which the growth was 77.1%.

As to `CN1CCN(c2ccc([N+](=O)[O-])c3no[n+]([O-])c23)CC1`, the growth was -71.5% (active).

For the compound `NCCc1ccc(OCc2ccccc2)c(OCc2ccccc2)c1`, the growth was 75.2%.

`CCCCCCCCCCCC1CCCC(C)N1` (configuration not stated): the growth is -40.3% (active).

Turning to `Cc1ccc(C(=O)OC(C(=O)O)C(OC(=O)c2ccc(C)cc2)C(=O)O)cc1` (configuration not stated) (tested in a mixture with another compound), the growth was 63%.

In the case of `C[C@]12CC[C@H](O)CC1=CC[C@@H]1[C@@H]2CC[C@]2(C)C(=O)CC[C@@H]12`, the growth is 80.5%.

As to `Oc1cccc2cccnc12`, the growth was 120% and 118% and 104%.

As for `CC1=C2C(=O)[C@H]3[C@@H](CC=C4C[C@@H](O)CC[C@@]43C)[C@@H]2CC[C@]12O[C@@H]1C[C@H](C)CN[C@H]1[C@H]2C`, the growth is 26.1%.

With `COc1ccc(OC)c(/C=C/[N+](=O)[O-])c1`, the growth is -4.14% (active).

With `CC[C@@]1(O)C(=O)OCc2c1cc1n(c2=O)Cc2cc3ccccc3nc2-1`, the growth is -62.2% (active).

Still in this assay, the particulars now being: 100 µM.
With `S=C(SSC(=S)N1CCCCC1)N1CCCCC1`, the growth was 50.2%.

Source of the values: PubChem BioAssay (NCI).
